Reference: PubChem BioAssay AID1879 (The Scripps Research Institute Molecular Screening Center, 2009)
The other results are listed elsewhere or left out. A number with no mark means an inactive call. Calls of active or inactive are those of the source. Rule as the data show it: active = inhibition above about 13%; inactive = the rest.

System: SARS coronavirus 3C-like protease (3CLpro)
Assay: SARS 3CLpro inhibition, confirmation assay, retest, confirmation, biochemical (AID 1879)
Conditions: QFRET protease activity assay, at 6 µM, hits give high values

Structure (SMILES)	inhibition
O=Cc1cn(Cc2ccccc2)nc1-c1cccnc1	47.9% (active)
CN1CCN(CC(=O)Nc2cccc([N+](=O)[O-])c2)CC1	1.01%
O=C(O)c1ccc(NC(=O)c2cn(-c3ccccc3)nc2-c2ccc(Cl)cc2)cc1	6.65%
COC(=O)COc1cccc2c(=O)n(CC(=O)NCc3ccccc3)ccc12	5.39%
COC(=O)c1cc(NC(=O)Cc2ccccc2[N+](=O)[O-])ccc1Cl	15% (active)
Cc1ccc(OCC(=O)Nc2ccc(C(=O)O)cc2NC(=O)COc2ccc(C)c(C)c2)cc1C	8.89%
COc1ccccc1N(C(=O)Cn1nnc2ccccc21)C(C(=O)NCc1ccco1)c1ccc(C)o1 (centres undefined)	26.2% (active)
Cc1cccc(C(=O)Nc2nnc(Cc3c[nH]c4ccccc34)s2)c1	5.81%
O=C(c1cc(=O)c2ccccc2o1)N1CCN(c2ccccc2)CC1	12.2%
O=C1C(=O)N(CC2COc3ccccc3O2)c2ccccc21 (centres undefined)	23.1% (active)
C[C@@]12C(=O)N(c3cccc(Br)c3)C(=O)N1[C@H](c1ccc(Cl)cc1)[C@@H]1C(=O)N(C3CCCCC3)C(=O)[C@@H]12	15.9% (active)
O=C(NCc1ccccc1)c1ccc(S(=O)(=O)Nc2cccc(C(F)(F)F)c2)cc1	7.75%
Cc1cccc2c1N(CCOc1ccccc1)C(=O)C2=O	19.1% (active)
CC(=O)c1cc(-c2ccccc2)[nH]c1N1CCCC1	22.5% (active)
C=C(C)COc1ccc(-c2n[nH]c(C)c2-c2ccccc2)c(O)c1	5.95%
CCC(C)(C)NC(=O)C(c1ccc(O)cc1)N(C(=O)Cn1nnc2ccccc21)c1ccc(NC(C)=O)cc1 (centres undefined)	25.6% (active)
CC(C)c1ccc(N(C(=O)c2ccco2)C(C(=O)NC2CCCC2)c2cccnc2)cc1 (centres undefined)	47.8% (active)
Cc1ccc(C(=O)NCCN2CCOCC2)cc1C	0.81%
CCCCNC(=O)N(O)C1N(/N=C/c2ccc(N(C)C)cc2)C(=S)SC1(C)C (centres undefined)	-0.44%
